Inhibition data for 39 compounds are collected here from PubChem BioAssay.

Activity calls are given as the source filed them. No rule for the calls is given here.

This assay deals with Pantothenate synthetase (Mycobacterium tuberculosis (strain ATCC 25618 / H37Rv)) (UniProt P9WIL5). Briefly: Coupled enzyme confirmation of inhibitors against recombinant Mtb PanC (AID 375).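 Also: 0% = full reaction with vehicle and 100% = no enzyme background.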 The note with it: coupled enzyme assay; at 10 µM, active compounds read high.
Chain of Pantothenate synthetase (Mycobacterium tuberculosis (strain ATCC 25618 / H37Rv)) (P9WIL5 whole entry, looked up): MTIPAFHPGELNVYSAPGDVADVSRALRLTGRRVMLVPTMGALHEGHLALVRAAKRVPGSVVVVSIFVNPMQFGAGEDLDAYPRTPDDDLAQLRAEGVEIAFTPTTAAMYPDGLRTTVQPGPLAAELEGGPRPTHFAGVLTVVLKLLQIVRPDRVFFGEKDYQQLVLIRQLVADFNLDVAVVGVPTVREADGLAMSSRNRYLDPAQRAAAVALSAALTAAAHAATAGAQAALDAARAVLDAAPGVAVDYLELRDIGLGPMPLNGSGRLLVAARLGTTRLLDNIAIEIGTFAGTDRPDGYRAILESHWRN
For `CCOC(=O)c1cc2cc(F)ccc2nc1C`, the inhibition was 1% (inactive).
As for `CC(C)c1ccc(S(=O)(=O)N2CCN(C(=O)c3cccc(F)c3)CC2)cc1`, the inhibition is 8% (inactive).
As to `CCOC(=O)C1=C(C)N=c2s/c(=C\c3cccn3C)c(=O)n2C1c1cccc(OC)c1OC` (centres undefined), the inhibition is 0% (inactive).
The same measure for `CCCSc1nnc(N2C(=O)CC(c3ccsc3)C3=C2CCCC3=O)s1` (centres undefined): 0% (inactive); for `CCOC(=O)CC(=O)Nc1c(C)cc(C)cc1C`: 4% (inactive); for `CC1(C(=O)CSc2nc3ccccc3s2)CCC(=O)O1` (centres undefined): 0% (inactive).
Turning to `CC1(C)S[C@@H]2[C@H](NC(=O)C(C(=O)O)c3ccccc3)C(=O)N2[C@H]1C(=O)O` (some centres undefined), the inhibition is 0% (inactive).
As to `O=C(NCc1ccco1)C1CCN(S(=O)(=O)N2CCC3(CC2)OCCO3)CC1`, the inhibition is 0% (inactive).
To `CC(C)(C)NC(=O)Cn1nnnc1-c1nonc1N` belongs 4% (inactive); to `CCOC(=O)C(C)(C)Sc1nc2c(cnn2-c2ccc(Cl)cc2)c(=O)[nH]1`, 0% (inactive); to `CCOC(=O)c1c(N)sc(C(=O)N2CCOCC2)c1C`, 4% (inactive).
To `N#Cc1ccccc1NC(=O)CSc1nnc(-c2ccccc2)n1-c1ccccc1` belongs 0% (inactive); to `COc1ccccc1C(=O)NCCNC(=O)c1ccco1`, 0% (inactive).
For the compound `Cc1oc(-c2ccccc2F)nc1CS(=O)(=O)CC(=O)N1CCCCCC1`, the inhibition is 1% (inactive).
The same measure for `COc1cc2c(cc1NC(=O)COC(=O)Cn1cnc3ccccc31)oc1ccccc12`: 0% (inactive); for `CCn1nnc(NC(=O)c2ccc(-c3ccc(Cl)cc3)o2)n1`: 2% (inactive).
To `O=C(NCc1cccnc1)c1ccc(=O)oc1` belongs 3% (inactive).
Consider `O=C1CC(Cc2ccccc2)C(=O)N1CCCn1ccnc1` (centres undefined), for which the inhibition was 0% (inactive).
The same measure for `O=C(Nc1cnn(Cc2ccc(Cl)cc2Cl)c1)c1noc2c1CCCC2`: 4% (inactive).
To `N#Cc1cnn(Cc2ccc(Cl)cc2)c1N` belongs 0% (inactive).
For the compound `O=C(CN1C(=O)c2ccccc2S1(=O)=O)NCc1ccccn1`, the inhibition was 0% (inactive).
Turning to `COc1ccccc1N(CN1CCCC1=O)C(=O)c1c(F)cccc1Cl`, the inhibition is 0% (inactive).
For the compound `NC1=NC(c2ccc(Cl)cc2)n2c(nc3ccccc32)N1` (centres undefined), the inhibition was 0% (inactive).
On to `CCCCC(=O)Nc1c(O)c2ccccc2[nH]c1=O`, for which the inhibition was 0% (inactive).
Take `Cc1cc(C)c(C#N)c(SCc2[nH]nc3c2C(c2ccccc2)C(C#N)=C(N)O3)n1` (centres undefined): the inhibition was 0% (inactive).
Turning to `Cc1ccc(C2C(C(=O)c3sc(C)nc3C)=C(O)C(=O)N2CCN(C)C)o1` (centres undefined), the inhibition is 0% (inactive).
The same measure for `CCc1ccccc1-n1c(SCC(=O)N2CCCC2)nnc1-c1ccccn1`: 0% (inactive); for `COCCN1C(=O)C(=O)/C(=C(/O)c2cccc(S(=O)(=O)N(C)C)c2)C12C(=O)N(C)c1ccccc12` (centres undefined): 8% (inactive); for `COc1ccc2nc(NC(=O)C3CCCN(S(=O)(=O)c4cccc5nsnc45)C3)sc2c1` (centres undefined): 5% (inactive).
To `CCOC(=O)c1ccc(NC(=O)CCc2nc(-c3cccc(C)c3)no2)cc1` belongs 2% (inactive).
To `Cn1c(C(=O)NCC2CCCO2)cc2c(=O)n(C)c3ccccc3c21` (centres undefined) belongs 0% (inactive).
As for `Cc1ccnc(N2CCN(C(=O)CSc3nc4ccccc4nc3N3CCCCC3)CC2)c1`, the inhibition was 1% (inactive).
In the case of `CC(=O)c1cccc(NC(=O)CCOc2ccccc2)c1`, the inhibition was 1% (inactive).
To `Cc1ccc(-n2nnnc2SCC(=O)N2CCN(C(=O)c3ccco3)CC2)c(C)c1` belongs 0% (inactive); to `CCOC(=O)C1CSC(CC(=O)Nc2ccc(Cl)cc2)C(=O)N1` (centres undefined), 0% (inactive).
Regarding `CCN1C(=O)/C(=C/N2CCc3ccccc32)SC1=S`, the inhibition is 0% (inactive).
To `Cc1cc(Cl)c(S(=O)(=O)Nc2ccc3c(c2)OCCO3)cc1OCC(N)=O` belongs 0% (inactive); to `CCCc1cc(-n2ccnc2)n2c(nc3ccccc32)c1C#N`, 0% (inactive).
Consider `CCOc1ccc2nc(Nc3nc4c(c(=O)[nH]3)CCC4)nc(C)c2c1`, for which the inhibition was 0% (inactive).
